In PubChem BioAssay AID1159580 (chemical genetic matrix, 2015):
In all, about 5,500 compounds went through this assay and about 2,000 (36%) were called active. Inconclusive results (about 18%) are left out. Cut-off read from the data, not from the text of the source: active = normalized growth mostly below about 0.91 (no sharp cut-off); inconclusive = no clear call, values can overlap the other calls; inactive = mostly above about 0.92. This is one part of the list.

Assay: chemical genetic growth profiling, strain panel (AID 1159580);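 note: tested at 20 µM; growth read once vehicle control cultures reached saturation at 30 °C; 1 = growth at the plate median or of vehicle wells; lower values mean less growth of the strain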
Conditions: S. cerevisiae deletion strains, growth OD
[1] = locus YHR030C, strain SLT2, active compounds read low
[2] = locus YHR079C, strain IRE1, active compounds read low
[3] = locus YJL095W, strain BCK1, active compounds read low
[4] = locus YJR066W, strain TOR1, active compounds read low
[5] = locus YLR113W, strain HOG1, active compounds read low
[6] = locus YNL183C, strain NPR1, active compounds read low
[7] = locus YOR231W, strain MKK1, active compounds read low
[8] = locus YPL256C, strain CLN2, active compounds read low

Measured: normalized growth

OC[C@@H](O)[C@@H](O)[C@H](O)[C@@H](O)CO
inactive: [1] 0.986 | [2] 0.96 | [3] 0.992 | [4] 0.946 | [5] 0.989 | [6] 0.947 | [7] 0.989 | [8] 1.01

CCCc1cc(C(N)=S)ccn1
inactive: locus YAL021C, strain ccr4, active compounds read low 0.966 | locus YAL026C, strain drs2, active compounds read low 0.982 | locus YAL030W, strain snc1, active compounds read low 0.985 | locus YBL061C, strain skt5, active compounds read low 0.975 | locus YBR009C, strain hhf1, active compounds read low 0.939 | locus YBR023C, strain chs3, active compounds read low 0.963 | locus YBR171W, strain sec66, active compounds read low 0.955 | locus YBR231C, strain swc5, active compounds read low 0.981 | locus YBR279W, strain paf1, active compounds read low 0.97 | locus YCL011C, strain gbp2, active compounds read low 0.974 | locus YCL016C, strain dcc1, active compounds read low 0.985 | locus YCL069W, strain vba3, active compounds read low 0.963 | locus YCR088W, strain abp1, active compounds read low 0.966 | locus YDL005C, strain med2, active compounds read low 0.959 | locus YDL040C, strain nat1, active compounds read low 0.964 | locus YDR001C, strain nth1, active compounds read low 0.971 | locus YDR069C, strain doa4, active compounds read low 0.95 | locus YDR137W, strain rgp1, active compounds read low 0.976 | locus YDR159W, strain sac3, active compounds read low 0.89 | locus YDR195W, strain ref2 0.976 | locus YDR297W, strain sur2, active compounds read low 0.975 | locus YDR334W, strain swr1, active compounds read low 0.929 | locus YDR335W, strain msn5, active compounds read low 0.961 | locus YDR392W, strain spt3, active compounds read low 0.886 | locus YEL003W, strain gim4, active compounds read low 0.972 | locus YEL037C, strain rad23, active compounds read low 0.964 | locus YEL061C, strain CIN8 (second series), active compounds read low 0.96 | locus YER015W, strain faa2, active compounds read low 0.978 | locus YER016W, strain bim1, active compounds read low 0.988 | locus YER111C, strain swi4, active compounds read low 0.988 | locus YER155C, strain BEM2 (second series), active compounds read low 0.958 | locus YFR010W, strain ubp6, active compounds read low 0.948 | locus YGL167C, strain pmr1, active compounds read low 0.939 | locus YGL173C, strain kem1, active compounds read low 0.966 | locus YGL227W, strain vid30, active compounds read low 0.974 | locus YGL240W, strain doc1, active compounds read low 0.953 | locus YGL253W, strain hxk2, active compounds read low 0.952 | locus YHR013C, strain ard1, active compounds read low 0.954 | locus YHR027C, strain rpn1, active compounds read low 0.967 | [1] 1.01 | [2] 1.02 | locus YHR142W, strain chs7, active compounds read low 0.981 | locus YJL092W, strain hpr5, active compounds read low 0.971 | locus YJL095W, strain BCK1 (second series), active compounds read low 0.978 | [3] 1.02 | locus YJL115W, strain asf1, active compounds read low 0.948 | locus YJL129C, strain trk1, active compounds read low 0.981 | locus YJL154C, strain vps35, active compounds read low 0.96 | locus YJL164C, strain tpk1, active compounds read low 0.971 | locus YJL166W, strain qcr8, active compounds read low 0.95 | [4] 0.925 | locus YKL160W, strain elf1, active compounds read low 0.989 | locus YKR026C, strain gcn3, active compounds read low 0.942 | locus YKR091W, strain srl3, active compounds read low 0.96 | locus YLL001W, strain dnm1, active compounds read low 0.954 | locus YLL026W, active compounds read low 0.985 | locus YLL041C, strain sdh2, active compounds read low 0.964 | locus YLR027C, strain aat2, active compounds read low 0.98 | [5] 0.997 | locus YLR221C, strain rsa3, active compounds read low 0.956 | locus YLR258W, strain gsy2, active compounds read low 0.966 | locus YLR262C, strain YPT6 (second series), active compounds read low 0.943 | locus YLR320W, strain mms22, active compounds read low 0.937 | locus YLR342W, strain FKS1, active compounds read low 0.981 | locus YLR357W, strain rsc2, active compounds read low 0.888 | locus YLR370C, strain arc18, active compounds read low 0.955 | locus YLR384C, strain iki3, active compounds read low 0.971 | locus YML120C, strain ndi1, active compounds read low 0.964 | locus YMR058W, strain fet3, active compounds read low 0.981 | locus YMR125W, strain sto1, active compounds read low 0.918 | locus YMR129W, active compounds read low 0.961 | locus YMR205C, strain PFK2, active compounds read low 0.955 | locus YMR231W, strain pep5, active compounds read low 0.967 | locus YNL071W, strain lat1, active compounds read low 0.958 | [6] 0.942 | locus YNL209W, strain ssb2, active compounds read low 0.955 | locus YNL248C, strain rpa49, active compounds read low 0.925 | locus YNL322C, strain KRE1 (second series), active compounds read low 0.966 | locus YNR049C, strain mso1, active compounds read low 0.948 | locus YOR001W, strain rrp6, active compounds read low 0.938 | locus YOR070C, strain gyp1, active compounds read low 0.98 | locus YOR080W, strain dia2, active compounds read low 0.942 | locus YOR083W, strain WHI5, active compounds read low 0.946 | locus YOR106W, strain vam3, active compounds read low 0.983 | [7] 1 | locus YOR265W, strain rbl2, active compounds read low 0.978 | locus YOR270C, strain vph1, active compounds read low 0.931 | locus YOR290C, strain snf2, active compounds read low 0.989 | locus YPL051W, strain arl3, active compounds read low 0.989 | locus YPL078C, strain atp4, active compounds read low 0.991 | locus YPL106C, strain sse1, active compounds read low 0.956 | locus YPL240C, strain hsp82, active compounds read low 0.976 | [8] 1.01
